From PubChem BioAssay (EPA / NIEHS)
Activity calls are given as the source filed them. The calls were made as follows: active = hit-call score of the fitted dose curve at least 0.9, where 1 is the maximum; inactive = score below 0.9.

Key:
Conditions in all cases: mRNA level, 48 h; actives raise or lower the signal
[1] = read-out: Interleukin 6 Receptor (IL6R), IL6R (gene 3570); test: LTEA_HepaRG_IL6R: Life Technologies and Expression Analysis (LTEA) Assay for Interleukin 6 Receptor (IL6R) using HepaRG (AID 2283510)
Outline: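 Readout is IL6R transcript level by TaqMan qRT-PCR, normalized to three housekeeping genes and fitted bidirectionally against 0.5% DMSO controls. Human HepaRG cells received chemicals for 48 h in serum-free induction medium, highest concentration 100 uM.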

[2] = read-out: Potassium channel subfamily K member 1 (KCNK1), KCNK1 (gene 3775); test: LTEA_HepaRG_KCNK1: Life Technologies and Expression Analysis (LTEA) Assay for Potassium channel subfamily K member 1 (KCNK1) using HepaRG (AID 2283511)
Outline: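 Differentiated human HepaRG cells in serum-free induction medium were exposed in duplicate for 48 h to 8 half-log concentrations up to 100 uM in 0.5% DMSO. KCNK1 mRNA was measured by TaqMan qRT-PCR, normalized to ACTB, GAPDH and POLR2A, and fitted bidirectionally versus DMSO.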

[3] = read-out: Keratin 19 (KRT19), KRT19 (gene 3880); test: LTEA_HepaRG_KRT19: Life Technologies and Expression Analysis (LTEA) Assay for Keratin 19 (KRT19) using HepaRG (AID 2283512)
Outline: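 HepaRG, 48 h chemical exposure, 8-pt half-log CRC from 100 uM, 0.5% DMSO vehicle, duplicates. Readout: TaqMan qRT-PCR of KRT19 mRNA, housekeeping-normalized (ACTB/GAPDH/POLR2A). Bidirectional fit vs DMSO baseline.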

[4] = read-out: JUN Transcription Factor, JUN (gene 3725); test: LTEA_HepaRG_JUN: Life Technologies and Expression Analysis (LTEA) Assay for JUN Transcription Factor using HepaRG (AID 2283513)
Outline: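 Cells plated 48 h, medium switched to serum-free induction medium, then dosed 48 h (100 uM top, half-log dilutions, 0.5% DMSO). RNA isolated; JUN measured by qRT-PCR against three housekeeping genes; gain or loss fitted relative to DMSO.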

[5] = read-out: Lipase C (LIPC), LIPC (gene 3990); test: LTEA_HepaRG_LIPC: Life Technologies and Expression Analysis (LTEA) Assay for Lipase C (LIPC) using HepaRG (AID 2283514)
Outline: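 Differentiated human HepaRG cells in serum-free induction medium were exposed in duplicate for 48 h to eight concentrations (top 100 uM, half-log steps, 0.5% DMSO). LIPC mRNA was quantified by TaqMan qRT-PCR, normalized to ACTB, GAPDH and POLR2A, with bidirectional fitting versus DMSO.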

[6] = read-out: Lipoprotein lipase (LPL), LPL (gene 4023); test: LTEA_HepaRG_LPL: Life Technologies and Expression Analysis (LTEA) Assay for Lipoprotein lipase (LPL) using HepaRG (AID 2283515)
Outline: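 Differentiated human HepaRG cells in serum-free induction medium were exposed in duplicate for 48 h to eight half-log concentrations (top 100 uM) in 0.5% DMSO. LPL mRNA was quantified by TaqMan qRT-PCR, normalized to ACTB, GAPDH and POLR2A.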

[7] = read-out: MicroRNA 122 (MIR122), gene 406906; test: LTEA_HepaRG_MIR122: Life Technologies and Expression Analysis (LTEA) Assay for MicroRNA 122 (MIR122) using HepaRG (AID 2283516); also: the transcript read is the microRNA miR-122
Outline: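 HepaRG plated 48 h, switched to serum-free induction medium, then treated in duplicate for 48 h (100 uM top, half-log steps, 0.5% DMSO vehicle). RNA isolated, qRT-PCR performed, concentration-response fitted both directions relative to DMSO.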

MYC, MYC (gene 4609) = test: LTEA_HepaRG_MYC: Life Technologies and Expression Analysis (LTEA) Assay for MYC using HepaRG (AID 2283518)
Outline: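 qRT-PCR read-out of MYC transcript (Fluidigm TaqMan, housekeeping-normalized) after 48 h chemical exposure of HepaRG cells; eight concentrations, top 100 uM, half-log steps. Bidirectional curve fitting against 0.5% DMSO vehicle baseline.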

[8] = read-out: matrix metalloproteinase-3 (MMP3), MMP3 (gene 4314); test: LTEA_HepaRG_MMP3: Life Technologies and Expression Analysis (LTEA) Assay for matrix metalloproteinase-3 (MMP3) using HepaRG (AID 2283519)
Outline: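 Differentiated human HepaRG cells, plated 48 h on collagen I, were exposed in duplicate for 48 h in serum-free induction medium to eight half-log concentrations up to 100 uM in 0.5% DMSO. MMP3 mRNA was quantified by TaqMan qRT-PCR, normalised to ACTB, GAPDH and POLR2A.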

[9] = read-out: Paternally Expressed 10 (PEG10), PEG10 (gene 23089); test: LTEA_HepaRG_PEG10: Life Technologies and Expression Analysis (LTEA) Assay for Paternally Expressed 10 (PEG10) using HepaRG (AID 2283520)
Outline: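 HepaRG, 48 h post-plating → serum-free induction medium → 48 h chemical exposure (duplicate, 8-pt, max 100 uM, half-log, 0.5% DMSO) → lysis in RLT → TaqMan qRT-PCR for PEG10, ACTB/GAPDH/POLR2A normalisation.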

[10] = read-out: Protein phosphatase 2A (PPP2R4), PTPA (gene 5524); test: LTEA_HepaRG_PPP2R4: Life Technologies and Expression Analysis (LTEA) Assay for Protein phosphatase 2A (PPP2R4) using HepaRG (AID 2283522)
Outline: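 Readout is PPP2R4 transcript level by microfluidic qRT-PCR after 48 h chemical treatment of human HepaRG liver cells. Concentrations spanned 100 uM downward in half-log steps; gain or loss of signal was fitted relative to DMSO.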

[11] = read-out: Phosphatase and tensin (PTEN), PTEN (gene 5728); test: LTEA_HepaRG_PTEN: Life Technologies and Expression Analysis (LTEA) Assay for Phosphatase and tensin (PTEN) using HepaRG (AID 2283523)
Outline: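 Differentiated human HepaRG cells, plated 48 h then switched to serum-free induction medium, were exposed in duplicate for 48 h to eight half-log concentrations up to 100 uM in 0.5% DMSO. PTEN mRNA measured by TaqMan qRT-PCR, normalized to ACTB/GAPDH/POLR2A, bidirectional fit versus DMSO.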

[12] = read-out: solute carrier (SLC22A1), SLC22A1 (gene 6580); test: LTEA_HepaRG_SLC22A1: Life Technologies and Expression Analysis (LTEA) Assay for solute carrier (SLC22A1) using HepaRG (AID 2283524)
Outline: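 Human HepaRG cells were plated 48 h, switched to serum-free induction medium, then exposed in duplicate for 48 h to 8-point half-log series from 100 uM in 0.5% DMSO. SLC22A1 mRNA measured by qRT-PCR, normalized to ACTB/GAPDH/POLR2A, fitted bidirectionally versus DMSO.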

[13] = read-out: NAD(P)H dehydrogenase [quinone] 1 (NQO1), NQO1 (gene 1728); test: LTEA_HepaRG_NQO1: Life Technologies and Expression Analysis (LTEA) Assay for NAD(P)H dehydrogenase [quinone] 1 (NQO1) using HepaRG (AID 2283526)
Outline: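 HepaRG, 48 h post-plating → serum-free induction medium → test chemical 48 h (duplicate, 100 uM top, half-log x8, 0.5% DMSO) → RNA isolation → qRT-PCR, ACTB/GAPDH/POLR2A normalization; bidirectional curve fit vs DMSO baseline.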

[14] = read-out: Nuclear factor erythroid 2-related factor 2 (Homo sapiens) (UniProt Q16236); test: LTEA_HepaRG_NFE2L2: Life Technologies and Expression Analysis (LTEA) Assay for Nuclear factor erythroid 2-related factor 2 (NFE2L2) Transcription Factor using HepaRG (AID 2283527);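 as to outcome: TaqMan qRT-PCR transcript level normalised to ACTB GAPDH and POLR2A housekeeping genes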
Outline: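 Differentiated human HepaRG cells in serum-free induction medium were exposed for 48 h to eight concentrations (top 100 uM, half-log dilutions, 0.5% DMSO), in duplicate. NFE2L2 mRNA was quantified by TaqMan qRT-PCR, normalized to ACTB, GAPDH and POLR2A, with bidirectional fitting versus DMSO.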

[15] = read-out: succinate dehydrogenase complex iron sulfur subunit B (SDHB), SDHB (gene 6390); test: LTEA_HepaRG_SDHB: Life Technologies and Expression Analysis (LTEA) Assay for succinate dehydrogenase complex iron sulfur subunit B (SDHB) using HepaRG (AID 2283528)
Outline: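 HepaRG, 48 h exposure, 8-pt half-log series from 100 uM in 0.5% DMSO, duplicates. Readout: SDHB mRNA by Fluidigm qRT-PCR vs housekeeping genes; bidirectional fit relative to DMSO.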

[16] = read-out: Signal transducer and activator of transcription 3 (Homo sapiens) (UniProt P40763); test: LTEA_HepaRG_STAT3: Life Technologies and Expression Analysis (LTEA) Assay for Signal transducer and activator of transcription (STAT3) using HepaRG (AID 2283529)
Outline: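 Differentiated human HepaRG cells in serum-free induction medium were exposed in duplicate for 48 h to eight half-log concentrations up to 100 uM in 0.5% DMSO. STAT3 mRNA was quantified by TaqMan qRT-PCR, normalized to ACTB, GAPDH and POLR2A, and fitted bidirectionally against DMSO.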

[17] = read-out: Nuclear factor NF-kappa-B p105 subunit (Homo sapiens) (UniProt P19838); test: LTEA_HepaRG_NFKB1: Life Technologies and Expression Analysis (LTEA) Assay for Nuclear Factor Kappa B Subunit 1 (NFKB1) using HepaRG (AID 2283521);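 also: TaqMan qRT-PCR transcript normalised to ACTB GAPDH and POLR2A housekeeping genes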
Outline: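 Differentiated human HepaRG cells were exposed for 48 h in serum-free induction medium to eight concentrations (top 100 uM, half-log steps, 0.5% DMSO), in duplicate. NFKB1 mRNA was measured by TaqMan qRT-PCR, normalized to ACTB/GAPDH/POLR2A, and fitted bidirectionally against DMSO.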

Chain of Signal transducer and activator of transcription 3 (Homo sapiens) (P40763 whole entry, looked up): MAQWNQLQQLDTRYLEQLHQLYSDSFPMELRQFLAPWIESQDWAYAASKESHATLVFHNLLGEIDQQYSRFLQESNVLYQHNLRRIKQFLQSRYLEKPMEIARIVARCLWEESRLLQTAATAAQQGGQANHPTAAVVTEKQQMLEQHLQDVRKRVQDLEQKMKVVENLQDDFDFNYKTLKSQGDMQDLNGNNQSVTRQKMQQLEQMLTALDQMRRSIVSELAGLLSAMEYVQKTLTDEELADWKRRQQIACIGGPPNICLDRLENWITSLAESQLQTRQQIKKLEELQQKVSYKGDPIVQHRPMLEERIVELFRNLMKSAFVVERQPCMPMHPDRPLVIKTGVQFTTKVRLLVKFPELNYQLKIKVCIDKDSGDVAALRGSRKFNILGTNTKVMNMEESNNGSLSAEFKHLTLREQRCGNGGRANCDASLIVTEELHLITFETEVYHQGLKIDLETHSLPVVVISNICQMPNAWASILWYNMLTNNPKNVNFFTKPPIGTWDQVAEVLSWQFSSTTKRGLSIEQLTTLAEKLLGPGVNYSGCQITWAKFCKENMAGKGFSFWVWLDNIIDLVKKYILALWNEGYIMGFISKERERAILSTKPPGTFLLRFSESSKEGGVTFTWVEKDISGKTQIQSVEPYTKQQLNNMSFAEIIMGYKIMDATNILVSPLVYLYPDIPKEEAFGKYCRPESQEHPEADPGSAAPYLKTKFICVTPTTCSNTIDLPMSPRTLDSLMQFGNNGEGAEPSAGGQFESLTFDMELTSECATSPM
Chain of Nuclear factor erythroid 2-related factor 2 (Homo sapiens) (Q16236 whole entry, looked up): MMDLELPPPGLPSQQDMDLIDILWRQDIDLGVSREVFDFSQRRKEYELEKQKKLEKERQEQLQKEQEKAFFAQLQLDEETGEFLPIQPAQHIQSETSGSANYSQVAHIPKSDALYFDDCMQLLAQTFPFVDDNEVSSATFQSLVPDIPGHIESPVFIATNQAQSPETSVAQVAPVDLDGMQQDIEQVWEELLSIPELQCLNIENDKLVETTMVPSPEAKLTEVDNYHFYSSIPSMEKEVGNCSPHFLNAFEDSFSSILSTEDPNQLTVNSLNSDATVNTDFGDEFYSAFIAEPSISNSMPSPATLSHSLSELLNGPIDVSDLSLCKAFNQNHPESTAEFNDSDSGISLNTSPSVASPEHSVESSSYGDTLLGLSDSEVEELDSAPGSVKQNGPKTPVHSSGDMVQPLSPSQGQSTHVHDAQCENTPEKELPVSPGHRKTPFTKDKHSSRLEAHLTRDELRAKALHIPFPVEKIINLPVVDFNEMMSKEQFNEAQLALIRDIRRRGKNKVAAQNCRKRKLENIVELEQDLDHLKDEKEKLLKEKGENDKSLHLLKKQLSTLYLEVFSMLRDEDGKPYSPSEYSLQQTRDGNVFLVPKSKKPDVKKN
Chain of Nuclear factor NF-kappa-B p105 subunit (Homo sapiens) (P19838 whole entry, looked up): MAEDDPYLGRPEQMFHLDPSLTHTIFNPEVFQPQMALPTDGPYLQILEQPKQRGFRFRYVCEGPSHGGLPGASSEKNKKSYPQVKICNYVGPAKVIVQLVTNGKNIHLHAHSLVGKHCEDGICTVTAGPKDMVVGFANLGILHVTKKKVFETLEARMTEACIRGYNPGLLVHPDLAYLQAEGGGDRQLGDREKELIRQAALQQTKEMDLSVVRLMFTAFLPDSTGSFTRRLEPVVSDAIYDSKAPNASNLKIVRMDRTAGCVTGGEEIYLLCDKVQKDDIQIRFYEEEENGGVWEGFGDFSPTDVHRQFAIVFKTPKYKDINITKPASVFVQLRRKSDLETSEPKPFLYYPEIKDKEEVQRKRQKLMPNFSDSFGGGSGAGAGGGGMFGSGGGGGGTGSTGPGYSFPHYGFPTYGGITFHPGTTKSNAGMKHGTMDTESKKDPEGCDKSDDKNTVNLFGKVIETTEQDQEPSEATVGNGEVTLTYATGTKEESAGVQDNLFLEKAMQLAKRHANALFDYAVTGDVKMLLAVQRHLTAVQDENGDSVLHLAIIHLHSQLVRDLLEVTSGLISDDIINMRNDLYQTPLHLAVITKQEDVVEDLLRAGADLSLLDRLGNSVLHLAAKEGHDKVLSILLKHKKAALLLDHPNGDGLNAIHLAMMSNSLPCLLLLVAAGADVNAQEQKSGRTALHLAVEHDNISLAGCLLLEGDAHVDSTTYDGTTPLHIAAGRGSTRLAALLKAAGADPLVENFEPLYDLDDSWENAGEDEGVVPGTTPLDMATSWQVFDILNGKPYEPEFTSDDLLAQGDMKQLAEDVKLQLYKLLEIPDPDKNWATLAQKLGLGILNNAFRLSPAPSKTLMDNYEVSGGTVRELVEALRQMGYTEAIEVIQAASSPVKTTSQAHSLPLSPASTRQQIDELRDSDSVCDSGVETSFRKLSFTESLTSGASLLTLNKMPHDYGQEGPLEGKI

Compound: OCCOc1ccccc1
- outcome [1]: inactive
- outcome [2]: inactive
- outcome [3]: inactive
- outcome [4]: inactive
- outcome [5]: inactive
- outcome [6]: inactive
- outcome [7]: inactive
- outcome (MYC, MYC (gene 4609)): inactive
- outcome [8]: inactive
- outcome [9]: inactive
- outcome [10]: inactive
- outcome [11]: inactive
- outcome [12]: inactive
- outcome [13]: inactive
- outcome [14]: inactive
- outcome [15]: inactive
- outcome [16]: inactive

Compound: CC(C)OC(=O)Nc1cccc(Cl)c1
- outcome [1]: inactive
- outcome [2]: inactive
- outcome [3]: inactive
- outcome [4]: inactive
- outcome [5]: inactive
- outcome [6]: inactive
- outcome [7]: inactive
- outcome (MYC, MYC (gene 4609)): inactive
- outcome [8]: inactive
- outcome [9]: inactive
- outcome [17]: inactive
- outcome [10]: inactive
- outcome [11]: inactive
- outcome [14]: inactive
- outcome [15]: inactive
- outcome [16]: inactive

Compound: O=[N+]([O-])c1c(Cl)c(Cl)c(Cl)c(Cl)c1Cl
- outcome [1]: inactive
- outcome [2]: inactive
- AC50 [3]: 38.6 µM (active)
- outcome [4]: inactive
- outcome [5]: inactive
- outcome [6]: inactive
- outcome [7]: inactive
- outcome (MYC, MYC (gene 4609)): inactive
- AC50 [8]: 50 µM (active)
- AC50 [9]: 69.8 µM (active)
- outcome [17]: inactive
- outcome [10]: inactive
- outcome [11]: inactive
- outcome [14]: inactive
- outcome [15]: inactive
- outcome [16]: inactive

Compound: Clc1ccccc1-c1nnc(-c2ccccc2Cl)nn1
- outcome [1]: inactive
- outcome [2]: inactive
- AC50 [3]: 21.5 µM (active)
- outcome [4]: inactive
- outcome [5]: inactive
- outcome [6]: inactive
- outcome [7]: inactive
- outcome (MYC, MYC (gene 4609)): inactive
- outcome [8]: inactive
- AC50 [9]: 30.7 µM (active)
- outcome [10]: inactive
- outcome [11]: inactive
- outcome [14]: inactive
- outcome [15]: inactive
- outcome [16]: inactive

Compound: C[C@H]1[C@H](c2ccc(Cl)cc2)SC(=O)N1C(=O)NC1CCCCC1
- outcome [1]: inactive
- outcome [2]: inactive
- AC50 [3]: 50 µM (active)
- outcome [4]: inactive
- AC50 [5]: 36.5 µM (active)
- AC50 [6]: 60.7 µM (active)
- AC50 [7]: 60 µM (active)
- AC50 (MYC, MYC (gene 4609)): 71.1 µM (active)
- outcome [8]: inactive
- AC50 [9]: 12.8 µM (active)
- AC50 [10]: 50 µM (active)
- outcome [11]: inactive
- AC50 [14]: 73 µM (active)
- AC50 [15]: 26.7 µM (active)
- outcome [16]: inactive

Compound: O=C(O)COc1ccc(Cl)cc1Cl
- outcome [1]: inactive
- outcome [2]: inactive
- outcome [3]: inactive
- outcome [4]: inactive
- outcome [5]: inactive
- outcome [7]: inactive
- outcome (MYC, MYC (gene 4609)): inactive
- outcome [8]: inactive
- AC50 [9]: 10.1 µM (active)
- outcome [10]: inactive
- outcome [11]: inactive
- outcome [14]: inactive
- outcome [15]: inactive
- outcome [16]: inactive
